# The sample as a whole holds a higher share of the strongest signals than the screen did.
# B1: cFel (Cyprinus carpio), P68512 (protein)
# chain: LDCTVIDGNLKQIDAGSGSVVGVNNLNETFVLIDNVFTKISGSLKHFSVGPAGQLGVNTANNIFKYQSGGFVQLAGLLKQVDAGGDQIIAGVNMYDDIYCLNMDANNKWPSSNTPWVQINGKLKYYSCGPYSCWGVNSNDQIFIMKDVSSNVCSGSGSFINIPGLLSMIEVATDGSVFGVNSQGNLYQRTGVTRSKPDGTDWISMVACPNGHKHVSFDLGVLWLVCVDGSIRKCILTD
# What was measured:
# Assay in all cases: glycan array binding signal (z-score within array); higher = stronger binding
# Details in all cases: glycan notation: IUPAC condensed, linker removed
# GlcNAc(b1-3)Man = target: GlcNAc(b1-3)Man
# How it was run: (§1)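 The Consortium for Functional Glycomics database supplied 3228 glycan arrays, of which those lacking an available protein sequence were dropped. The binding signal, a within-array Z-score, was averaged across arrays of the same protein sequence and across linkers. Negative scores can be read as non-binding.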
# [1] = target: GlcNAc(b1-4)[GlcNAc(b1-6)]GalNAc
# How it was run: as §1
# [2] = target: Man(a1-3)[Man(a1-6)]Man(a1-6)[Man(a1-2)Man(a1-3)]Man(b1-4)GlcNAc(b1-4)GlcNAc
# How it was run: as §1
# [3] = target: Neu5Ac(a2-3)Gal(b1-3)GlcNAc(b1-2)[Neu5Ac(a2-3)Gal(b1-3)GlcNAc(b1-4)]Man(a1-6)[Neu5Ac(a2-3)Gal(b1-3)GlcNAc(b1-2)Man(a1-3)]Man(b1-4)GlcNAc(b1-4)GlcNAc
# How it was run: as §1
# [4] = target: Neu5Ac(a2-3)Gal(b1-4)GlcNAc(b1-2)Man(a1-3)[GlcNAc(b1-4)][Neu5Ac(a2-3)Gal(b1-4)GlcNAc(b1-2)Man(a1-6)]Man(b1-4)GlcNAc(b1-4)GlcNAc
# How it was run: as §1
# [5] = target: Neu5Ac(a2-3)Gal(b1-4)GlcNAc(b1-2)[Neu5Ac(a2-3)Gal(b1-4)GlcNAc(b1-4)]Man(a1-3)[GlcNAc(b1-4)][Neu5Ac(a2-3)Gal(b1-4)GlcNAc(b1-4)Man(a1-6)]Man(b1-4)GlcNAc(b1-4)GlcNAc
# How it was run: as §1
# [6] = target: Neu5Ac(a2-3)Gal(b1-4)GlcNAc(b1-6)GalNAc
# How it was run: as §1
# [7] = target: Neu5Ac(a2-3)Gal(b1-4)[Fuc(a1-3)]GlcNAc(b1-3)Gal(b1-4)[Fuc(a1-3)]GlcNAc(b1-3)Gal(b1-4)[Fuc(a1-3)]GlcNAc
# How it was run: as §1
# [8] = target: Neu5Ac(a2-6)Gal(b1-4)GlcNAc(b1-3)[Neu5Ac(a2-6)Gal(b1-4)GlcNAc(b1-6)]GalNAc
# How it was run: as §1
# [9] = target: Neu5Gc(a2-3)Gal(b1-3)GlcNAc
# How it was run: as §1
# [10] = target: Neu5Gc(a2-6)Gal(b1-4)GlcNAc
# How it was run: as §1
# Neu5Gc(a2-6)GalNAc = target: Neu5Gc(a2-6)GalNAc
# How it was run: as §1
binder,measurement,setting,value
B1,glycan array binding signal (z-score),GlcNAc(b1-3)Man,3.22
same,glycan array binding signal (z-score),[1],-0.003
same,glycan array binding signal (z-score),[2],0.309
same,glycan array binding signal (z-score),[3],0.972
same,glycan array binding signal (z-score),[4],3.12
same,glycan array binding signal (z-score),[5],-0.578
same,glycan array binding signal (z-score),[6],-0.95
same,glycan array binding signal (z-score),[7],-1.09
same,glycan array binding signal (z-score),[8],3.16
same,glycan array binding signal (z-score),[9],2.89
same,glycan array binding signal (z-score),[10],-1.34
same,glycan array binding signal (z-score),Neu5Gc(a2-6)GalNAc,0.828

# — the supplement of paper PMC8728848
